# Sampled rows, rich in hits. Any-hit rate of the full collection: about 17%.
# TDP1 cell CPT: growth inhibition of DT40 Tdp1-/-;hTDP1 cells with camptothecin (screen for TDP1 inhibitors). chicken DT40 Tdp1-/-;hTDP1 cells + 20 nM CPT, ATP luminescence, 48 h. Potency, µM (top dose mostly 46.2 µM), for inactives: at the top dose activity change, negative = growth inhibition, hits mostly inhibitors. 420,000 tested, 12% active. AID 686979; note: % is set by controls: 0 for no effect and ±100 for the full control effect; nearly all actives have a fitted effect of over 55% in size
#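 Chicken DT40 Tdp1-/- cells complemented with human TDP1, 400 cells/well, exposed to compounds plus 20 nM camptothecin for at least 48 h at 37 C; viability read as ATP content by CellTiter-Glo luminescence.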
# HepG2 tox: HepG2 cytotoxicity, counter-screen for TGF-b inhibitors | 410,000 tested, 0.76% active | AID 588856 | HepG2 CAGA-GFP viability, ATP luminescence, 18 h | Potency, µM (doses to about 46.1 µM), without a hit: at the top dose activity change, negative = cytotoxicity, most hits filed as cytotoxic
#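 HepG2 CAGA-GFP cells (1000/well, DMEM with 1% FBS) received compound, then TGF-beta at 500 pg/mL final, and were incubated 18 hours at 37 degrees C. Viability was read by CellTiter-Glo luminescence. Media-only wells were set as complete cell-killing and DMSO as no toxicity.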
# TGFb inhibitor: inhibitors of TGF-b signaling | HepG2 CAGA-GFP TGF-b/SMAD3 reporter, GFP fluorescence, 18 h; TGF-beta stimulated, 500 pg/mL final | Potency, µM (titrated, usually from 46.1 µM), for inactives: at the top dose activity, negative = inhibition, hits mostly inhibitors | 410,000 tested, 1.2% active; note: % is set by controls: 0 for no effect and ±100 for the full control effect; nearly all actives have a fitted effect of over 65% in size
#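 Smad-responsive CAGA-GFP expression was quantified in HEPG2 cells exposed to compounds and 500 pg/mL final TGF-beta for 18 h at 37 degrees C; unstimulated wells defined full inhibition.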
# DT40 TDP1 no CPT: qHTS for Inhibitors of human tyrosyl-DNA phosphodiesterase 1 (TDP1): qHTS in cells in absence of CPT. Potency, µM (series often up to 46.2 µM), for the others: at the highest dose activity change, negative = growth inhibition, hits mostly inhibitors. 420,000 tested, 15% active. DT40 Tdp1-/- hTDP1 cells, no CPT, ATP luminescence, 48 h; note: % is set by controls: 0 for no effect and ±100 for the full control effect; nearly all actives have a fitted effect of over 55% in size
#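 Readout: luminescence from CellTiter-Glo after 30 min in the dark at RT. Cells: DT40 Tdp1-/- with stable hTDP1, 400/well. Exposure: compounds alone, ≥48 hr, 37 °C.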
# HT1080 IDH1KD tx: HT-1080 IDH1 knockdown cell toxicity (counter line); HT-1080 IDH1 knockdown viability, ATP luminescence, 48 h; Potency, µM (highest dose often 46.1 µM), without a hit: top-dose activity, negative = toxicity, actives largely listed as cytotoxic; 360,000 tested, 2% active;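 note: 0% = DMSO wells and -100% = cell-free medium wells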
#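 IDH1KD HT-1080 cells, 750/well, RPMI + 5% FBS; compound pinned after 2 h settling; 48 h, 37 °C; CellTiter-Glo luminescence; % activity normalised to DMSO and no-cell wells; curves fitted, classed by r2 and efficacy.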
# HT1080-NT tox: kills 2HG-producing HT-1080-NT fibrosarcoma cells; HT-1080-NT fibrosarcoma viability, CellTiter-Glo ATP luminescence, 48 h; Potency, µM (doses to about 46.1 µM), for the others: at the top dose activity, negative = less viability, usual class: cytotoxic; 360,000 tested, 1.6% active; AID 686970;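 note: NT is the 2HG producing partner of a matched IDH1 knockdown line; 0% = DMSO-treated cells and -100% = media-only wells without cells; nearly all actives have a fitted effect of over 55% in size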
#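 Fibrosarcoma NT cells, 750 per well in 5% FBS RPMI, were exposed to compound for 48 hours. Viability: CellTiter-Glo luminescence.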
# An asterisk follows results filed as active; ? = inconclusive; nt = not tested or not shown; ! = not active in a repeat. Calls come from the whole dose curve; as a rule, active = well fitted curve in the direction sought with a large enough effect; inconclusive = small, poorly fitted or top-dose-only effect, or another doubt; inactive = no such curve, though single readings can be large; an effect the other way counts as inactive or inconclusive. Potency is the fitted concentration of half-maximal effect.
SMILES,TDP1 cell CPT,HepG2 tox,TGFb inhibitor,DT40 TDP1 no CPT,HT1080 IDH1KD tx,HT1080-NT tox
CC1CCN(C(=O)c2ccccc2NC(=O)c2cccc(S(=O)(=O)N(C)C)c2)CC1,16%,2%,7%,2%,7%,8%
COc1ccc(-c2ccc(OC)c(OC)c2OC)c(OC)c1OC,?,-3%,-15%,?,6%,0%
Cc1cccc(NC(=O)Cn2nnc(C(=O)NCc3cccs3)c2N)c1C,0%,18µM*,1%,?,-14%,-18%
Cc1ccc(NC(=O)c2ccc(C(=O)c3ccccc3)cc2)nc1,18µM*,-8%,-18%,?,?,?
CCn1cc(C(=O)NCCCN2CCCC(C)C2)c(=O)c2cc(S(=O)(=O)N3CCc4ccccc4C3)ccc21 (stereo unspecified),23µM*,-32%,-29%,?,21µM*,?
O=C(CCS(=O)(=O)c1nc(-c2ccc3c(c2)OCO3)cc(C(F)(F)F)n1)Nc1ccccc1F,7.3µM*,-66%,?,8.2µM*,nt,nt
O=C(O)c1ccc(N/N=C/c2ccc(-c3ccc(Br)cc3)o2)cc1,?,8%,4%,?,23µM*,26µM*
Cc1ccc(CSc2nnc(SCC(=O)N/N=C/c3c[nH]c4ccccc34)s2)cc1,?,-19%,3%,?,23µM*,21µM*
COc1ccc(-n2ncc3c(NCCC4=CCCCC4)ncnc32)cc1,16µM*,1%,-1%,?,nt,nt
Cc1ccc2nc(NC(=O)c3cc(-c4ccco4)nc4ccccc34)sc2c1,?,-39%,0%,?,?,?
O=c1[nH]c(CSc2ncccn2)nc2c1cnn2-c1ccccc1,-26%,-7%,-7%,-20%,1%,-1%
COC(=O)c1cc(NC(=O)c2cc(C(C)(C)C)nn2Cc2ccc(F)cc2)ccc1N1CCOCC1,?,-8%,?,18µM*,-7%,-14%
CCN(CC)S(=O)(=O)c1ccc(N2CCOCC2)c(NC(=O)CCC2CCCCC2)c1,21µM*,2%,-11%,?,0%,3%
Cc1ccc(N2CC(C(=O)N3CCOCC3)CC2=O)cc1Cl (stereo unspecified),-3%,10%,4%,12%,17%,-2%
CC1(C)CC(=O)N(CC(=O)NCc2ccccc2)c2ccccc2S1(=O)=O,20%,0%,1%,-3%,9%,5%
COc1cc(C(=O)NC(=S)NNC(=O)c2cnccn2)cc(OC)c1OC,?,-4%,-4%,?,15µM*,?
CC1CCCCN1Cc1nc2c(c(=O)n(C)c(=O)n2C)n1Cc1c(F)cccc1Cl (stereo unspecified),7.3µM*,-12%,-7%,10µM*,13%,19%
COc1ccc(-c2cc(C(C)=O)c(C)n2CCC(=O)NCc2ccc(F)cc2)cc1,?,-4%,-14%,?,nt,nt
O=C(Nc1ccccc1Br)c1cnn2c1NC(=C1CC1)C=C2C(F)F,-5%,nt,nt,?,25%,2%
COC(=O)c1sccc1S(=O)(=O)Nc1ccc(N2CCCCC2)cc1,?,4%,14%,16µM*,-13%,-11%
O=C(N/N=C/c1ccccc1Cl)c1[nH]c2ccc(Br)cc2c1-c1ccccc1,1.3µM*,-27%,84%,0.65µM*,0.46µM*,0.52µM*
O=C(NCc1ccc2c(c1)OCO2)c1cc(-c2ccccc2)c(N2CCOCC2)s1,?,-9%,5%,21µM*,-13%,-13%
Cc1cc(CCN2CCC(=O)NC2=O)ccc1OC(C)C,6%,6%,14%,-5%,13%,4%
O=C(CNC(=O)N1CC(=O)Nc2ccccc21)NCCc1ccc(Cl)cc1,19%,-8%,-10%,-7%,0%,3%
CNC(=S)N/N=C1\C(=O)c2cccc3cccc1c23,29µM*,-36%,?,16µM*,?,?
SMILES,TDP1 cell CPT,HepG2 tox,TGFb inhibitor,DT40 TDP1 no CPT,HT1080 IDH1KD tx,HT1080-NT tox
O=C(Nc1ncccc1Cl)C1COc2ccccc2O1 (stereo unspecified),-21%,4%,1%,-14%,25%,5%
Cc1onc(-c2ccccc2)c1C(=O)c1c[nH]c(C(=O)NCCCN2CCOCC2)c1,12%,-2%,1%,-29%,-3%,-1%
COc1ccc(S(=O)(=O)N2CCOc3ccccc32)cc1,5.2µM*,-5%,5%,3.7µM*,13µM*,?
Cc1ccc(CC2(C)C(=O)Nc3c(Cl)ccc(Cl)c32)cc1 (stereo unspecified),?,-33%,?,16µM*,0%,?
CC(C)c1cccc(C(C)C)c1NC(=O)CN1C(=O)NC2(CCCC2)C1=O,-13%,12%,0%,-9%,21%,16%
N/C(=C\c1ccccc1)c1ccncc1,-2%,11%,8%,?,nt,nt
COC1=CC(=O)C(OC)=C(OC)C1=O,0.73µM*,-112%,?,1.2µM*,?,-8%
O=C1NC[C@H](CCCCN2CCN(CCC3CCCCC3)C(=O)C2=O)N(CCC2CCCCC2)C1=O,3%,nt,nt,0%,1%,5%
COc1cc(OC)c(N(C)C(=O)c2c(C)oc3ncn(CC(C)C)c(=O)c23)cc1Cl,-12%,-10%,10%,-27%,nt,nt
COC(=O)[C@H](CCSC)NC(=O)N1CCC(C)CC1,-5%,-5%,-2%,4%,14%,13%
CSc1ncc(C(=O)N2CCN(c3cc(Cl)ccc3C)CC2)c(C)n1,-27%,-21%,-24%,?,nt,nt
O=S(=O)(c1ccc(Cl)cc1)c1nc(-c2ccccc2)oc1N1CCN(c2ccccc2)CC1,?,-3%,-53%,?,nt,nt
Cc1nn(Cc2ccc(Cl)cc2Cl)c(Cl)c1/C=C/C(=O)OCC(=O)NCC(F)(F)F,-29%,-3%,0%,21µM*,-21%,-5%
CCNC(=O)c1ccc2nc(Cc3ccccc3)oc2c1,?,-2%,-3%,?,nt,nt
COc1ccccc1NC(=O)NCCN1CCN(c2cccc(Cl)c2)CC1,?,-4%,2%,23µM*!,-10%,-13%

# Bioassay records deposited in PubChem BioAssay by National Center for Advancing Translational Sciences (NCATS).
